Experimental data reported in the supplement of paper PMC8007513.
Structures can show the parent of a compound that is named as a salt. ± gives the standard error. Hit rate of the full screen: of about 1,300 compounds, about 130 (10%) showed an effect of 50% or more. The entries come from a sample that favours strong results as a whole.

System: Trichoderma virens ATCC 9645
Assay: growth yield (OD600) with compound + IPBC relative to untreated control; higher = less growth inhibition
Settings: compound concentration: 100 uM, IPBC concentration: 200 ng/ml
Summary of the method: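 Trichoderma virens ATCC 9645 spores from 7-day potato dextrose agar plates were suspended in potato dextrose broth at 15,000 spores ml^−1. Aliquots of 100 μl with library compounds at 100 μM final, with or without a co-applied biocide at 200 ng ml^−1, were grown in 96-well plates at 30 °C. OD600 was read at 40 h and 72 h on a BioTek EL800. Growth is expressed relative to the control without either agent, as means of duplicate screens.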

| SMILES | growth yield (40 h) | growth yield (72 h) |
| --- | --- | --- |
| Cc1cc(/C=C/c2ccc3cc(N(C)C)ccc3[n+]2C)c(C)n1-c1ccccc1 [Pyrvinium pamoate] + CCCCNC(=O)OCC#CI [3-iodo-2-propynyl butylcarbamate (IPBC)] | 111 ± 4.5% | 111 ± 3.1% |
| Cc1ccccc1OCC(O)CO (configuration not stated) [Mephenesin] + CCCCNC(=O)OCC#CI [3-iodo-2-propynyl butylcarbamate (IPBC)] | 93.7 ± 2.9% | 99 ± 0.63% |
| CNCC(O)c1ccc(O)cc1 (racemic) [(+,-)-Synephrine] + CCCCNC(=O)OCC#CI [3-iodo-2-propynyl butylcarbamate (IPBC)] | 81.3 ± 3.8% | 93.8 ± 6.3% |
| Nc1ncnc2c1ncn2C1OC(COP(=O)(O)O)C(O)C1O (configuration not stated) [Adenosine 5'-monophosphate monohydrate] + CCCCNC(=O)OCC#CI [3-iodo-2-propynyl butylcarbamate (IPBC)] | 79.4 ± 1.3% | 91.2 ± 1.1% |
| Cc1nnc(NS(=O)(=O)c2ccc(N)cc2)s1 [Sulfamethizole] + CCCCNC(=O)OCC#CI [3-iodo-2-propynyl butylcarbamate (IPBC)] | 93.7 ± 8.9% | 97.3 ± 7.1% |
| CC(=O)NCCCS(=O)(=O)O [Acamprosate calcium] + CCCCNC(=O)OCC#CI [3-iodo-2-propynyl butylcarbamate (IPBC)] | 102.9 ± 0.32% | 94.3 ± 2.4% |
| Clc1ccc(C(Cn2ccnc2)OCc2csc3c(Cl)cccc23)c(Cl)c1 (configuration not stated) [Sertaconazole nitrate] + CCCCNC(=O)OCC#CI [3-iodo-2-propynyl butylcarbamate (IPBC)] | 3.97 ± 0.16% | 3.57 ± 0.42% |
| Clc1ccc(COC(Cn2ccnc2)c2ccc(Cl)cc2Cl)c(Cl)c1 (configuration not stated) [Miconazole] + CCCCNC(=O)OCC#CI [3-iodo-2-propynyl butylcarbamate (IPBC)] | 2.8591 ± 3.6e-15% | 2.41 ± 0.1% |
| NC(=O)C[S+]([O-])C(c1ccccc1)c1ccccc1 (configuration not stated) [Modafinil] + CCCCNC(=O)OCC#CI [3-iodo-2-propynyl butylcarbamate (IPBC)] | 82 ± 3.5% | 93.5 ± 2.9% |
| COc1ccc(Cl)cc1C(=O)NCCc1ccc(S(=O)(=O)NC(=O)NC2CCCCC2)cc1 [Glibenclamide] + CCCCNC(=O)OCC#CI [3-iodo-2-propynyl butylcarbamate (IPBC)] | 101 ± 6.8% | 108 ± 5.5% |
| Clc1ccc(CO/N=C(\Cn2ccnc2)c2ccc(Cl)cc2Cl)c(Cl)c1 [Oxiconazole Nitrate] + CCCCNC(=O)OCC#CI [3-iodo-2-propynyl butylcarbamate (IPBC)] | 3.49 ± 0.32% | 2.1 ± 0.21% |
| CCC(C)(CN(C)C)OC(=O)c1ccccc1 (configuration not stated) [Amyleine hydrochloride] + CCCCNC(=O)OCC#CI [3-iodo-2-propynyl butylcarbamate (IPBC)] | 88 ± 1.3% | 92 ± 2% |
| C=CCSCC1Nc2cc(Cl)c(S(N)(=O)=O)cc2S(=O)(=O)N1 (configuration not stated) [Althiazide] + CCCCNC(=O)OCC#CI [3-iodo-2-propynyl butylcarbamate (IPBC)] | 98.16 ± 0.32% | 96.7 ± 0.21% |
| CCCCC(=O)O[C@H]1CC[C@H]2[C@@H]3CCc4cc(O)ccc4[C@H]3CC[C@]12C [Estradiol Valerate] + CCCCNC(=O)OCC#CI [3-iodo-2-propynyl butylcarbamate (IPBC)] | 92.29 ± 0.48% | 92.2 ± 2.4% |
| CCCC(C)C1(CC)C(=O)NC(=O)NC1=O (configuration not stated) [Pentobarbital] + CCCCNC(=O)OCC#CI [3-iodo-2-propynyl butylcarbamate (IPBC)] | 87.4 ± 2.9% | 94.2 ± 2.7% |
| Clc1ccc(CCC(Cn2ccnc2)Sc2c(Cl)cccc2Cl)cc1 (configuration not stated) [Butoconazole nitrate] + CCCCNC(=O)OCC#CI [3-iodo-2-propynyl butylcarbamate (IPBC)] | 3.18% | 2.62 ± 0.1% |
| CN[C@@H]1[C@@H](O)[C@@H](O[C@@H]2[C@@H](O)[C@H](O[C@H]3OC(CN)=CC[C@H]3N)[C@@H](N)C[C@H]2N)OC[C@]1(C)O [Sisomicin sulfate] + CCCCNC(=O)OCC#CI [3-iodo-2-propynyl butylcarbamate (IPBC)] | 85.6 ± 3.6% | 91.9 ± 3.6% |
| C[C@]12C=CC(=O)C=C1CC[C@@H]1[C@@H]2C(=O)C[C@@]2(C)[C@H]1CC[C@]2(O)C(=O)CO [Prednisone] + CCCCNC(=O)OCC#CI [3-iodo-2-propynyl butylcarbamate (IPBC)] | 90.9 ± 1.9% | 91.5 ± 1.3% |
| CC(C)(C)NC(=O)[C@@H]1CN(Cc2cccnc2)CCN1C[C@@H](O)C[C@@H](Cc1ccccc1)C(=O)N[C@H]1c2ccccc2C[C@H]1O [Indinavir sulfate] + CCCCNC(=O)OCC#CI [3-iodo-2-propynyl butylcarbamate (IPBC)] | 88.5 ± 3.3% | 89.78 ± 0.84% |
| NCCCCCC(=O)O [Aminocaproic acid] + CCCCNC(=O)OCC#CI [3-iodo-2-propynyl butylcarbamate (IPBC)] | 103 ± 13% | 98.9 ± 6.8% |
| C=CCOC(Cn1ccnc1)c1ccc(Cl)cc1Cl (configuration not stated) [Enilconazole] + CCCCNC(=O)OCC#CI [3-iodo-2-propynyl butylcarbamate (IPBC)] | 3.34 ± 0.16% | 2.94 ± 0.21% |
| CC=CC(=O)N(CC)c1ccccc1C [Crotamiton] + CCCCNC(=O)OCC#CI [3-iodo-2-propynyl butylcarbamate (IPBC)] | 98.8 ± 5.1% | 102 ± 2.2% |
| C/C=C(/C(=C/C)c1ccc(O)cc1)c1ccc(O)cc1 [Dienestrol] + CCCCNC(=O)OCC#CI [3-iodo-2-propynyl butylcarbamate (IPBC)] | 94.8 ± 3.3% | 93.8 ± 2.3% |
| O=C1O[C@H]([C@@H](O)CO)C(O)=C1O [Ascorbic acid] + CCCCNC(=O)OCC#CI [3-iodo-2-propynyl butylcarbamate (IPBC)] | 92.1 ± 0.95% | 96.28 ± 0.63% |
| CCN1CCC[C@H]1CNC(=O)c1c(OC)ccc(Br)c1OC [Remoxipride Hydrochloride] + CCCCNC(=O)OCC#CI [3-iodo-2-propynyl butylcarbamate (IPBC)] | 101 ± 3.5% | 99 ± 1.5% |
| C[N+]1(C)CCCC(OC(=O)C(O)(c2ccccc2)c2ccccc2)C1 (configuration not stated) [Mepenzolate bromide] + CCCCNC(=O)OCC#CI [3-iodo-2-propynyl butylcarbamate (IPBC)] | 83.2% | 85.7 ± 0.94% |
